Reference: the supplement of paper PMC10849652
Of roughly 7,900 targets only a part is listed; those with a hit were picked by preference. About 0.6% of all pairs of compound and target were hits.

What was measured:
Assay in all cases: log2 fold change, soluble protein after heating vs DMSO (PISA); higher = thermal stabilisation; K562 cells, 10 uM, 30 min; active = over 0.2 and 3.5 SD of the protein, either way, in both replicates (recomputed)
ZW10 = ZW10 (UniProt O43264)
Summary of the method: (§1)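 K562 cells at 2×10^6 cells/mL were treated with 10 μM compound for 30 min. Aliquots were heated for 3 min across 48°C-58°C, pooled, and extracted in PBS with 0.5% NP-40 at 4°C; soluble protein was the supernatant after 21,000xg for 90 min. Soluble protein was quantified by TMTpro 16plex LC-MS/MS with channel sums equalised, and reported as log2 fold change in thermal stability against DMSO controls, with values from duplicates.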

ZWILCH = ZWILCH (UniProt Q9H900)
Chain of ZWILCH (Q9H900 whole entry, looked up): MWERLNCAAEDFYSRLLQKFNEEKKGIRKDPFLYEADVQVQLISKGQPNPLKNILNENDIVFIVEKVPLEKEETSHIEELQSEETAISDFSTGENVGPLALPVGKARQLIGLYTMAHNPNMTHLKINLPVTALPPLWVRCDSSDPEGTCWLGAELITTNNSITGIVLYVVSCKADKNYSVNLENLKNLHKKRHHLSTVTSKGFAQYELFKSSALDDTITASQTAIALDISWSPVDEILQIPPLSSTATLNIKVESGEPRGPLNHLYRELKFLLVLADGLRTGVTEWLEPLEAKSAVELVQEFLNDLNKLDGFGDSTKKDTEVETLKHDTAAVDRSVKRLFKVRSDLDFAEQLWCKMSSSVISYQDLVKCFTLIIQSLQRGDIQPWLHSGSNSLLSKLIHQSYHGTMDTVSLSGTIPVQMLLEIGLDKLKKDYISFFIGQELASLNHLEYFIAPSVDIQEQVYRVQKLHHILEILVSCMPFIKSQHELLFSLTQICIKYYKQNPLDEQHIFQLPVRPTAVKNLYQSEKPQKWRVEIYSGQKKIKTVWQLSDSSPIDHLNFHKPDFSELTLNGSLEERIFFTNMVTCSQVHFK
Summary of the method: as §1

ZYG11B = ZYG11B (UniProt Q9C0D3)
Chain of ZYG11B (Q9C0D3 whole entry, looked up): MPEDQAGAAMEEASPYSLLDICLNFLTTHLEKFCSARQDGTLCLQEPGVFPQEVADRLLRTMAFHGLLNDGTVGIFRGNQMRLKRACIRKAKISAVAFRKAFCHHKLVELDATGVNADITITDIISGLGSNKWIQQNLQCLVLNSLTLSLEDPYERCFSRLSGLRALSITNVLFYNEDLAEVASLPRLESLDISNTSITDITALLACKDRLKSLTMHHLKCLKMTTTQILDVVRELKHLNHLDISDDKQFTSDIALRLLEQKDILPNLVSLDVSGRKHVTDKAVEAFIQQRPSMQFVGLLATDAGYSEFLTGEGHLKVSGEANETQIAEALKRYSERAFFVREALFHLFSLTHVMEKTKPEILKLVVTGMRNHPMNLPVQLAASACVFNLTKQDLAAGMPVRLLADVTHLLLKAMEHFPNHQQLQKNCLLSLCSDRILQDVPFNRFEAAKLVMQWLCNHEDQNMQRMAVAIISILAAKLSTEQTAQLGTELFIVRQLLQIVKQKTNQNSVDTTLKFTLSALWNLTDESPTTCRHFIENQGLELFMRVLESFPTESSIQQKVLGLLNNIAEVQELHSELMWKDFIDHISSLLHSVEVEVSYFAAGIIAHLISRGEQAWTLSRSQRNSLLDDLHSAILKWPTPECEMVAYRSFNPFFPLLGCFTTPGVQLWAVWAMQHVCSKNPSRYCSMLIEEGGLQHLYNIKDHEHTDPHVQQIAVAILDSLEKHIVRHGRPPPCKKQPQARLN
Summary of the method: as §1

Measured: log2 fold change

Chain of ZW10 (O43264 whole entry, looked up): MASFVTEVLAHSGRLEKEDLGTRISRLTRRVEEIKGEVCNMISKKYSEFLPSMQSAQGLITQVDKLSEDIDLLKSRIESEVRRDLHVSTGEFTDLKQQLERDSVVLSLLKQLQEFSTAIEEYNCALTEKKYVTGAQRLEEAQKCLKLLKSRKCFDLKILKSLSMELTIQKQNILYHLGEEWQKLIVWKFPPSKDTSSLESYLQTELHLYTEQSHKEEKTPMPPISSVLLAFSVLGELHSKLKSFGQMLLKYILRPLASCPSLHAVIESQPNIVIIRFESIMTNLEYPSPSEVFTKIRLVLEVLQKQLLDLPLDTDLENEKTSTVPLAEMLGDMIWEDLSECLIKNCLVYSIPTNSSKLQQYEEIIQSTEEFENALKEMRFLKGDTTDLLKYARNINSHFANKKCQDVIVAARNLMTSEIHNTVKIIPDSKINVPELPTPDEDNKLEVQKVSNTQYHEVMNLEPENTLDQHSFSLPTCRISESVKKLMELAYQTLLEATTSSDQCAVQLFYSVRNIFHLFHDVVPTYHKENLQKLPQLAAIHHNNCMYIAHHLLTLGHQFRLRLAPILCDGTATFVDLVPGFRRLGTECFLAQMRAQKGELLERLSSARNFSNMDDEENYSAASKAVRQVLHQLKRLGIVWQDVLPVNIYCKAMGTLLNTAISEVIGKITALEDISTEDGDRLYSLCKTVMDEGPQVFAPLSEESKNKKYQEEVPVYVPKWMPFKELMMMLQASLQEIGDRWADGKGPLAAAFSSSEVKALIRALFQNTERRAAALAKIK

CON(C)C(=O)N1N=C(c2cc(F)ccc2F)S[C@@]1(CCCN)c1ccccc1 [filanesib]
inactive: ZW10 0.052 | ZWILCH 0.016 | ZYG11B 0.014

CC[C@@H]1C(=O)N(C)c2cnc(Nc3ccc(C(=O)NC4CCN(C)CC4)cc3OC)nc2N1C1CCCC1
inactive: ZW10 -0.197 | ZWILCH -0.078 | ZYG11B -0.031

O=C1NC(=O)/C(=C\c2ccc3nccnc3c2)S1
inactive: ZW10 -0.009 | ZWILCH 0.056 | ZYG11B -0.084

CC(C)N(C[C@H]1O[C@@H](n2cnc3c(N)ncnc32)[C@H](O)[C@@H]1O)[C@H]1C[C@@H](CCc2nc3cc(C(C)(C)C)ccc3[nH]2)C1 [pinometostat]
inactive: ZW10 0.152 | ZWILCH 0.074 | ZYG11B 0.01

Cc1ccc2c(=O)c3ccccc3n(CCCN)c2c1C
inactive: ZW10 0.013 | ZWILCH 0.013 | ZYG11B 0.009

CS(=O)(=O)CCNCc1ccc(-c2ccc3ncnc(Nc4ccc(OCc5cccc(F)c5)c(Cl)c4)c3c2)o1 [lapatinib]
inactive: ZW10 -0.01 | ZWILCH 0.018 | ZYG11B -0.05

CCCS(=O)(=O)Nc1ccc(F)c(C(=O)c2c[nH]c3ncc(-c4ccc(Cl)cc4)cc23)c1F [vemurafenib]
inactive: ZW10 0.025 | ZWILCH 0.04 | ZYG11B 0.048

Cc1cc(Nc2cc(N3CCN(C)CC3)nc(Sc3ccc(NC(=O)C4CC4)cc3)n2)n[nH]1 [tozasertib]
inactive: ZW10 0.068 | ZWILCH 0.041 | ZYG11B -0.031
